Only some compounds are listed: those with a hit (about 4.7% of all), similar ones and a draw of the others.
PfHsp90 set2: growth inhibition of PfHsp90-expressing yeast, primary screen, antimalarial PfHsp90 inhibitor project, S. cerevisiae, BacTiter-Glo luminescence, single point, set 2. BacTiter-Glo ATP, 48 h; yeast lacking PDR1 and PDR3 efflux regulators. 310,000 tested, 0.32% active. AID 504621, 2011. inhibition, % at 9.4 µM;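 active = every replicate shows inhibition above about 80%, whatever the replicate mean, limit read from the data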;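 note: 0% = DMSO neutral controls and 100% = 20 µM radicicol positive controls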
tim23-1 inh: growth inhibitors of tim23-1 mutant yeast, primary screen, luminescence, uHTS. S. cerevisiae tim23-1 growth, BacTiter-Glo luminescence, 24 h. inhibition, % at 20 µM. 330,000 tested, 1.3% active. AID 463212, 2010;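 active = growth inhibition of the mutant yeast at or above 50%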;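 note: temperature-sensitive mutant grown at 25 °C; plate controls were DMSO-treated mutant yeast for no effect and medium wells lacking yeast for full effect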
tim10-1 inh: growth inhibitors of tim10-1 mutant yeast, primary screen, luminescence, uHTS; 330,000 tested, 2.2% active; S. cerevisiae tim10-1 ts strain growth, BacTiter-Glo, 24 h; inhibition, % at 20 µM;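 active = inhibition of at least 40%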;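 note: mutant grown at 25 °C; 0% = DMSO wells with yeast and 100% = wells holding no yeast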
SKKanGAS inh: S. pyogenes SKKanGAS growth inhibitors in kanamycin, primary screen, streptokinase expression inhibitor project, SKKanGAS strain, BacTiter-Glo luminescence; 6 h; inhibition, % at 7.5 µM; 300,000 tested, 1.3% active; AID 1662, 2009;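 active = mean replicate score, as percent of positive control median, at least 50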;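 note: strain carries kanamycin resistance gene driven by streptokinase promoter and grows in 40 µg/ml kanamycin; loss of luminescence reflects streptokinase promoter inhibition or plain growth inhibition; 0% = median of DMSO wells and 100% = positive control at its reference dose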
TIM10 inh: growth inhibitors of isogenic TIM10 control yeast, primary screen, counter-screen for tim10-1 yeast inhibitor project, luminescence, uHTS. S. cerevisiae TIM10 strain growth, BacTiter-Glo luminescence, 24 h. inhibition, % at 10 µM. 330,000 tested, 1.4% active;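 active = inhibition of 40% or more at the single tested concentration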;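 note: wild-type TIM10 isogenic control strain grown at permissive 25 °C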
ATG4B inhibitor: ATG4B protease inhibitors, primary screen, biochemical, fluorescence, uHTS. inhibition, % at 8.33 µM. ATG4B cleavage of LC3-PLA2, NBD-HPC fluorescence, 1 h. Cysteine protease ATG4B (Homo sapiens), Q9Y4P1. 340,000 tested, 0.51% active. AID 504462, 2011; in the data active = inhibition above about 40%
Target sequence (Q9Y4P1 whole entry, looked up): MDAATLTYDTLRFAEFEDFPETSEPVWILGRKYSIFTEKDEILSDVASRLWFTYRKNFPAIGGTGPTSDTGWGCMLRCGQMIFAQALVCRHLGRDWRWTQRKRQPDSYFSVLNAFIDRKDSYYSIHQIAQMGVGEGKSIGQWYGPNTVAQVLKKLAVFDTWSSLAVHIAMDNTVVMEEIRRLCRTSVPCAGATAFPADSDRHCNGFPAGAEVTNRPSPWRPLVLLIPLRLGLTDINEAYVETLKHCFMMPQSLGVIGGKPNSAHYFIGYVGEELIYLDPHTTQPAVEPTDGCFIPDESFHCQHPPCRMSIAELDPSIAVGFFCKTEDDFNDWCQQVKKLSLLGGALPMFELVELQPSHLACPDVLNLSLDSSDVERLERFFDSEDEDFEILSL
tim10-1 confirm: growth inhibitors of tim10-1 mutant yeast, confirmation, single concentration, luminescence, S. cerevisiae; shares compounds with tim10-1 inh; S. cerevisiae tim10-1 ts strain growth, BacTiter-Glo, 24 h; inhibition, % at 20 µM; 7,400 tested, 56% active; AID 463213, 2010;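 active = inhibition of yeast growth at or above a set limit in either of two repeat tests at 20 µM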;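 note: tim10-1 mutant grown at permissive 25 °C to find synthetic lethal compounds; 0% = DMSO yeast wells and 100% = medium wells without yeast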
* hit, by the source's call; · = no result shown.

SMILES	PfHsp90 set2	tim23-1 inh	tim10-1 inh	SKKanGAS inh	TIM10 inh	ATG4B inhibitor	tim10-1 confirm
COC(=O)c1c(N2C(=O)CC(Sc3ccccc3C(=O)O)C2=O)sc(C)c1C (stereo not given)	21	28	32	3	23	3	·
COc1cc2c(cc1OC)C(c1ccccc1)N(C(=O)CCl)CC2 (stereo not given)	18	21	38	-7	33	-5	·
O=C(CCc1nnc2n(Cc3ccc(Cl)cc3)c(=O)c3ccccc3n12)N1CCN(c2ccccn2)CC1	-37	31	44*	22	15	3	19
O=C(NNC(=S)NC(=O)c1ccccc1[N+](=O)[O-])c1ccccc1	-24	14	9	0	17	-7	·
Cc1ccc(CNC(=O)COc2cc(O)c3c(c2)OC(C)(C)CC3=O)cc1	-13	30	44*	4	8	-5	3
Cc1cc(OCc2cc(C(=O)NC(C)c3c(C)nn(C)c3C)no2)cc(C)c1Cl (stereo not given)	-2	32	46*	-1	8	12	15
O=C(c1ccc(-c2cccc(Cl)c2Cl)o1)N1CCOCC1	-8	39	44*	4	22	-13	42*
COc1ccc(-n2c(=S)[nH]c3ccccc3c2=S)cc1	-9	16	6	10	26	-6	·
CC(C)(C)c1ccc(C2C3=C(CCCC3=O)NC3=C2C(=O)c2ccccc23)cc1 (stereo not given)	-18	24	5	·	14	26	·
S=C(NC1CCCCC1)N(CCc1nc2ccccc2[nH]1)C1CCCC1	-7	32	50*	4	37	7	29
Cc1cc(C)c2nc(C(F)(F)F)c(C#N)c(N)c2c1	-7	11	42*	-5	30	-3	20
CCCOc1ccc(C(=O)NNC(=S)NC(=O)c2cc(-c3ccccc3)nc3ccccc23)cc1	-32	10	45*	14	33	-10	38*
CSc1nnc(-c2cc3c(-c4ccccc4)nn(C)c3s2)n1C	·	22	8	-4	2	-13	·
O=C(O)c1ccccc1SC1CC(=O)N(c2ccccc2)C1=O (stereo not given)	24	36	33	3	7	1	·
N/C(=N\OC(=O)c1ccc([N+](=O)[O-])cc1)c1ccc(Br)cc1	-18	32	9	-5	10	6	·
CC1CCc2nc(NC(=O)C3COc4ccccc4O3)sc2C1 (stereo not given)	-2	38	49*	-4	27	6	27
Nc1nc2c(ncn2-c2ccccc2)c(=O)[nH]1	0	·	·	·	·	8	·
COc1ccc(C(=O)OCC(=O)NC(C)CCc2ccccc2)cc1OC (stereo not given)	-14	19	7	-3	-1	-7	·
Cc1ccc(-c2csc(N3CCN(c4cc5c(cc4Cl)nc(C)n5CCN4CCCCC4)CC3)n2)cc1	·	47	41*	12	9	-5	11
CCC/C=N/NC(=O)c1[nH]c2c([N+](=O)[O-])cccc2c1C	-12	11	41*	-4	32	-4	20
CN(C)c1ccc(/C=C/c2nc3ccccc3s2)cc1	36	25	47*	47	36	9	56*
c1ccc(CCc2nc(-c3ccccc3)no2)cc1	10	15	20	43	7	5	·
O=C(COC(=O)c1ccc(-c2ccc([N+](=O)[O-])cc2)o1)NC(=O)NC1CCCCC1	-6	35	42*	23	1	-17	19
O=C(Nc1ccc2c(c1)OCO2)c1nn(-c2ccccc2)c(=O)c2ccccc12	-14	25	44*	8	18	-2	17
CCOc1cc(/C=C2\CN(CC)C/C(=C\c3ccc(O)c(OCC)c3)C2=O)ccc1O	-11	42	49*	6	34	-8	29
CC1(C)O[C@@H]2[C@H](O1)[C@@H](CO)O[C@H]2n1cnc2c(N)ncnc21	27	-2	-10	·	-8	6	·

Screens as filed in PubChem BioAssay.
